High-throughput results from PubChem BioAssay.
HEK293 tox = HEK 293 cell cytotoxicity; Potency, µM (doses to about 115 µM), for the others: top-dose activity change, negative = cytotoxicity, usual class: inhibitors; HEK 293 viability, ATP luminescence (CellTiter-Glo), 48-72 h; AID 1345083; hit rate 6.6% among 94,000; active = well fitted curve in the direction sought with a large enough effect; inconclusive = small, poorly fitted or top-dose-only effect, or another doubt; inactive = no such curve, though single readings can be large; an effect the other way counts as inactive or inconclusive; note: % is set by controls: 0 for no effect and ±100 for the full control effect; nearly all actives have a fitted effect of over 60% in size
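HEK 293 cells seeded at 250 cells/well were exposed to compound for 48 or 72 hr at 37 degree Celsius. Viability taken as ATP content by CellTiter-Glo luminescence.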
Luciferase inh = inhibitors of firefly (Photinus pyralis) luciferase. P08659. purified P. pyralis luciferase, luminescence, biochemical. Potency, µM (titrated, usually from 115 µM), most hits filed as inhibitors. hit rate 2.5% among 76,000. AID 1347043; active = well fitted curve in the direction sought with a large enough effect; inconclusive = small, poorly fitted or top-dose-only effect, or another doubt; inactive = no such curve, though single readings can be large; an effect the other way counts as inactive or inconclusive; note: % is set by controls: 0 for no effect and ±100 for the full control effect; nearly all actives have a fitted effect of over 65% in size
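Biochemical qHTS: compound (6-point titration) added to 10uM D-luciferin plus 10uM ATP in Tris acetate pH 7.5 buffer with Mg, Tween-20 and BSA, then purified enzyme at 10nM; light output imaged.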
NIH3T3 tox = NIH 3T3 cell cytotoxicity | Potency, µM (titrated, usually from 96.7 µM), inactives show top-dose activity change, negative = cytotoxicity, usual class: inhibitors | hit rate 4.3% among 94,000 | NIH 3T3 viability, CellTiter-Glo ATP luminescence, 48-72 h; active = well fitted curve in the direction sought with a large enough effect; inconclusive = small, poorly fitted or top-dose-only effect, or another doubt; inactive = no such curve, though single readings can be large; an effect the other way counts as inactive or inconclusive; note: % is set by controls: 0 for no effect and ±100 for the full control effect; nearly all actives have a fitted effect of over 55% in size
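Cytotoxicity is measured as loss of cellular ATP: NIH 3T3 cells (400/well) are exposed to compound for 48 or 72 hr at 37 °C, then CellTiter-Glo luminescence is imaged after 10 min at room temperature.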
NPR1 antag = human Npr1 receptor antagonism. P16066. HEK293 hNpr1 GloSensor cGMP, ANP-stimulated luminescence. Potency, µM (series often up to 46.3 µM), for the others: at the top dose activity change, negative = inhibition, usual class: inhibitors. hit rate 1.6% among 76,000; note: % is set by controls: 0 for no effect and ±100 for the full control effect; nearly all actives have a fitted effect of over 60% in size
Target sequence (P16066 whole entry, looked up): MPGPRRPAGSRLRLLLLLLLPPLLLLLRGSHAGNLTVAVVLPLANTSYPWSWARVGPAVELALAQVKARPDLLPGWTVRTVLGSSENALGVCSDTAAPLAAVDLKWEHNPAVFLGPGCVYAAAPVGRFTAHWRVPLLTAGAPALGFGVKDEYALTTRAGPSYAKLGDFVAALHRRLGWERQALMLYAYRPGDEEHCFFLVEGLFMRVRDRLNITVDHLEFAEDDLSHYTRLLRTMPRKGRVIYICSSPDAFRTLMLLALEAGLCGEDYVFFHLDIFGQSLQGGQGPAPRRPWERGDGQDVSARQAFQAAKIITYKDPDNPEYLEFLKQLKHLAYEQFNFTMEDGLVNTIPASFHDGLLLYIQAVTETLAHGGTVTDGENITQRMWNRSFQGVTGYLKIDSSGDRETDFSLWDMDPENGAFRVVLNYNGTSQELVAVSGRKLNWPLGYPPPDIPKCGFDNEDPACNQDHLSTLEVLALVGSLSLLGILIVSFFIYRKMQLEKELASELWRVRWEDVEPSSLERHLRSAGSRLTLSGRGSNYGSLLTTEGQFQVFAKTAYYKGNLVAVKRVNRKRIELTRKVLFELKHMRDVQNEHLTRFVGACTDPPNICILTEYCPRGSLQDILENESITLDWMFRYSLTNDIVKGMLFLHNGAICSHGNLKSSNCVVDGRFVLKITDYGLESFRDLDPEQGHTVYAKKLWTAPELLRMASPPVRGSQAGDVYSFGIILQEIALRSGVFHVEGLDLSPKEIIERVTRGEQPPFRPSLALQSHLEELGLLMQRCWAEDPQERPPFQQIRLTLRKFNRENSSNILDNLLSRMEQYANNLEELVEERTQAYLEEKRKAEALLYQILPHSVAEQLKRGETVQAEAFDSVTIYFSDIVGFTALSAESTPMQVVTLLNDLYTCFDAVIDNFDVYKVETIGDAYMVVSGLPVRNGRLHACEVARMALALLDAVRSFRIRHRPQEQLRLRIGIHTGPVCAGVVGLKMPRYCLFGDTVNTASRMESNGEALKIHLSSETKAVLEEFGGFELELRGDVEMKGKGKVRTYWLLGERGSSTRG
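HEK293 cells stably expressing human Npr1 and cGMP GloSensor pGS-40F, loaded 2 h with 2% GloSensor reagent, given compound 30 min at room temperature. Luminescence read before and 20 min after 0.1 nM hNppA.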
Npr1 antag conf = confirmation of human Npr1 natriuretic peptide receptor antagonists; shares compounds with NPR1 antag; HEK293 hNpr1 cGMP GloSensor luminescence, ANP-stimulated; Potency, µM (top dose mostly 57.6 µM), inactives show at the top dose activity change, negative = inhibition, actives largely listed as inhibitors; hit rate 76% among 1,400; AID 1347044; note: nearly all actives have a fitted effect of over 70% in size
NPR2 antag = selectivity test of Npr1 antagonists against human Npr2. shares compounds with NPR1 antag. HEK293 hNpr2 GloSensor cGMP luminescence, CNP-stimulated. AID 1347046. Potency, µM (series often up to 57.6 µM), inactives show top-dose activity change, negative = inhibition, actives largely listed as inhibitors. hit rate 67% among 1,400; note: nearly all actives have a fitted effect of over 70% in size
FLuc counter = inhibits firefly luciferase, false Npr1 antagonist flag | purified FLuc enzyme, luminescence, Km substrate | hit rate 0.7% among 1,400 | shares compounds with NPR1 antag | Potency, µM (top dose mostly 57.6 µM), for inactives: at the highest dose activity change, negative = inhibition, actives largely listed as inhibitors | AID 1347047; active = well fitted curve in the direction sought with a large enough effect; inconclusive = small, poorly fitted or top-dose-only effect, or another doubt; inactive = no such curve, though single readings can be large; an effect the other way counts as inactive or inconclusive; note: 0% is about no effect
GloSensor cGMP = control cell line activity, Npr1 antagonist counter-screen. shares compounds with NPR1 antag. hit rate 69% among 1,400. HEK293 GloSensor cGMP, SNP-stimulated, luminescence. Potency, µM (highest dose often 57.6 µM), for inactives: top-dose activity change, negative = inhibition, usual class: inhibitors; note: % is set by controls: 0 for no effect and ±100 for the full control effect; nearly all actives have a fitted effect of over 70% in size
Numbers without * were called inactive; i = inactive; ? = inconclusive; . = no result shown; [ ] = remark or other dose. Rows were chosen to be rich in hits. Some 11% of all compounds tested hit in one or more screens of this group. Unless noted, calls come from the whole dose curve. Potency is the fitted concentration of half-maximal effect.

SMILES | HEK293 tox | Luciferase inh | NIH3T3 tox | NPR1 antag | Npr1 antag conf | NPR2 antag | FLuc counter | GloSensor cGMP
COc1ccc(CCNC(=O)C2CCCN(c3ccnc4ccnn34)C2)cc1 (centres undefined) | -9% | . | -25% | . | . | . | . | .
CN(C)C(=O)N1CCCC1C(=O)N1CCC(N2Cc3ccccc3C2=O)CC1 (centres undefined) | -17% | . | -5% | . | . | . | . | .
CC(=O)NCC1CCCN(Cc2ccc(-c3ccccc3C#N)o2)C1 (centres undefined) | -21% | i | -26% | -22% | ? | ? | -1% | 8%
CN(Cc1cnc2ccccc2c1)C(=O)c1ccc(CCC(C)(C)O)cc1 | 40µM* | i | ? | 2.5µM* | 5.4µM* | 6.9µM* | 3% | 3.9µM*
CC1=NS(=O)(=O)N(C)C=C1C(=O)OCc1nc(-c2ccc(F)cc2)no1 | ? | i | -30% | 11µM* | 22µM* | 22µM* | -5% | 22µM*
COc1ccc(NC(=O)c2ccc3c(c2)N(S(=O)(=O)c2ccccc2)CC3)cc1 | ? | i | -2% | 10µM* | 24µM* | 24µM* | -14% | 22µM*
COc1ccc(C(=O)N2CCN(C(=O)c3nc4cccnc4n(-c4ccccc4OC)c3=O)CC2)cc1 | 2% | . | -2% | . | . | . | . | .
Cc1nn2c(c1-c1ccccc1C(N)=O)N(C(=O)Cc1cccc(F)c1)CCC2 | -16%[172 µM] | i | ? | -1%[70.6 µM] | . | . | . | .
CC(C)C(=O)NCC1CN(Cc2ccccc2)C(=O)c2c(ccnc2-c2ccc(OCC(=O)O)cc2)O1 (centres undefined) | 25µM* | i | ? | 5.6µM* | 5.4µM* | 6.1µM* | 3% | 4.8µM*
CC(C)Cn1c(=O)c(C(=O)Nc2ccc(F)cc2)nc2cccnc21 | -25%[172 µM] | . | -14%[138 µM] | . | . | . | . | .
CN(Cc1ccncc1)Cc1ccc(-c2ccccc2)cc1 | 71µM* | i | ? | ? | 22µM* | 28µM* | -3%[86.2 µM] | 18µM*
CC(=O)c1c(C)nn(CC(=O)N2CCn3nc(Cc4ccccc4)cc3C2)c1C | ? | i | -34% | 11µM* | 22µM* | 19µM* | -1% | 14µM*
COc1ccc(-c2noc(CC3CCN(C(=O)CCc4cccc(OC)c4)CC3)n2)cc1 | ? | i | ? | 13µM* | 22µM* | 22µM* | 0% | 17µM*
CC(C)CCNC(=O)N(C)CC1CCOCC1 | -3% | i | i | -3% | . | . | . | .
CCOc1ccccc1C(=O)N1CCC2(CC1)CN(c1ncccn1)CC2CO (centres undefined) | -5% | i | -20% | -6% | . | . | . | .
O=C(CC[C@@H]1CNC(=O)[C@@H]2C[C@H](NC(=O)Nc3ccccc3)CN12)Nc1ccccc1 | -4%[172 µM] | ? | 3%[174 µM] | -10%[70.6 µM] | . | . | . | .
FC(F)(F)c1ccc(N2C3CCC2CN(Cc2cccs2)C3)cc1 | ? | . | ? | . | 24µM* | 21µM* | 1% | 17µM*
CCc1ccccc1NC(=O)N1CCC(Oc2ncccc2C(=O)N2CCCCC2)C1 (centres undefined) | 1% | i | -19% | 2% | . | . | . | .
Cc1cccc(-c2cnc3[nH]cc(CC(=O)N4CCOCC4)c3c2)c1 | ? | i | ? | 13µM* | 13µM* | 25µM* | -21%[86.2 µM] | 9.9µM*
CC1=NS(=O)(=O)N(C)C=C1C(=O)OCc1nc(-c2ccccc2)oc1C | ? | i | ? | 10µM* | 12µM* | 14µM* | 5% | 11µM*
Cc1oc(C(O)c2ccccc2F)nc1C(=O)Nc1ccccc1 (centres undefined) | ? | ? | ? | -30%[70.6 µM] | . | . | . | .
COc1ccc(CNC(=O)c2ccc(Cn3ccn4nc5c(c4c3=O)CCCC5)cc2)cc1 | 20µM* | i | ? | 11µM* | 27µM* | 27µM* | 1% | 27µM*
N#Cc1cccc(NC(=O)c2cccc(CN3CCN(CCO)CC3)c2)c1 | ? | i | -7% | -18% | . | . | . | .
Cc1noc(C)c1C(=O)N1Cc2ccccc2CC2(CCCN2C)C1 (centres undefined) | -25% | . | -17% | . | . | . | . | .
COc1cc(CN2CCC(C)(NC(C)=O)CC2)cc(-c2ccncc2)c1 | . | . | . | . | 22µM* | 8.9µM* | 2%[86.2 µM] | -18%[86.2 µM]
SMILES | HEK293 tox | Luciferase inh | NIH3T3 tox | NPR1 antag | Npr1 antag conf | NPR2 antag | FLuc counter | GloSensor cGMP
O=C1CCN(CC(O)Cc2ccccc2)c2ccsc2CN1Cc1ccccc1 (centres undefined) | -18% | . | ? | . | . | . | . | .
COc1cccc(NC(=O)Cc2c[nH]c3ncc(-c4cccnc4OC)cc23)c1 | 50µM* | i | 28µM* | ? | 40µM* | ? | -10%[86.2 µM] | ?
CCOc1cccc(CN2C[C@@H](COC)[C@H](C(=O)N(C)C)C2)c1 | -28% | i | 1% | 2% | . | . | . | .
CCCCNC(=O)CC(c1cccc(OC)c1OC)c1c[nH]c2ccccc12 (centres undefined) | ? | i | ? | -19% | . | . | . | .
Cc1nn2c(c1-c1ccccc1OCc1ccccc1)N(C(=O)COc1ccccc1C(N)=O)CCC2 | ? | i | 6.3µM* | 7.1µM* | 17µM* | 11µM* | 0% | 0%
CCOC(=O)C1(Cc2cccc(OC)c2)CCNCC1 | ? | ? | -6% | 7% | . | . | . | .
COc1ccc(NC(=O)N[C@H]2CO[C@H]3[C@@H]2OC[C@H]3OC(=O)Nc2ccc(Oc3ccccc3)cc2)cc1 | 18µM* | i | ? | 13µM* | 14µM* | 17µM* | -10% | 12µM*
COCCOC1CCN(C(=O)c2ccc(Cc3c(C)noc3C)o2)CC1 | -1% | i | i | -3% | . | . | . | .
CCc1cccc(NC(=O)Cn2c(-c3ccccc3)nc(C)c(CCO)c2=O)c1 | ? | i | ? | -14% | . | . | . | .
COc1ccc2nc(C[C@@H]3C[C@@H](C(C)C)[C@H](CN4C(=O)C(C)=C(C)C4=O)C=C3C)[nH]c2c1 | ? | i | ? | -17% | . | . | . | .
Cc1nn2c(c1-c1ccccc1-c1ccccc1)N(C(=O)Cc1ccccn1)CCC2 | ? | i | -4%[138 µM] | -10%[70.6 µM] | . | . | . | .
